Assay outcomes: PubChem, National Center for Advancing Translational Sciences (NCATS)
Hits are enriched below; roughly 11% of the tested compounds scored in any of these assays.
JMJD2A Tudor = blocks the human JMJD2A Tudor domain; AID 504339; AlphaScreen JMJD2A-Tudor / H3K4me3 peptide binding; Potency, µM (top dose mostly 114 µM), for the others: at the top dose activity change, negative = inhibition, most hits filed as inhibitors; actives 4.4% (n = 390,000); also: % is scaled to controls: 0 for no effect and ±100 for the full control effect; nearly all actives have a fitted effect of over 50% in size
BAZ2B block = BAZ2B (human) inhibition. AlphaScreen BAZ2B-H3K14Ac peptide displacement. AID 504333. Potency, µM (top dose mostly 114 µM), for inactives: at the top dose activity change, negative = inhibition, usual class: inhibitors. actives 4.4% (n = 360,000); also: % is scaled to controls: 0 for no effect and ±100 for the full control effect; nearly all actives have a fitted effect of over 60% in size
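BAZ2B 50 nM plus b-H3(5-23)K14Ac 50 nM, PBS pH 7.4/0.01% Tween-20, 30 min RT; compound added (max 110 uM), 30 min RT; streptavidin donor/Ni-chelate acceptor beads 10 ug/mL final, 20 min dark; AlphaScreen read.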
HP1b chromo inh = inhibitors of HP1-beta chromodomain binding to methylated histone tails | actives 0.56% (n = 390,000) | AID 540317 | AlphaScreen HP1-beta / biotin-H3K9me3 peptide binding | Potency, µM (titrated, usually from 114 µM), without a hit: top-dose activity change, negative = inhibition, actives largely listed as inhibitors; also: nearly all actives have a fitted effect of over 70% in size
Target sequence (P83916 whole entry, looked up): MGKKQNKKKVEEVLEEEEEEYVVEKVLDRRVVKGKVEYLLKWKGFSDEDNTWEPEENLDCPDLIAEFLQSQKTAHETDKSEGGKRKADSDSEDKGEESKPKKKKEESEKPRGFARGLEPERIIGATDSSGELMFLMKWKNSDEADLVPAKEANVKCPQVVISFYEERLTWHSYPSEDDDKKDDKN
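Compound inhibition of the preformed complex between 50 nM HP1-beta and 50 nM biotinylated H3K9me3 peptide was read by AlphaScreen. Buffer was PBS pH 7.4 with 0.01% Tween-20. Incubations ran 30 min at room temperature, with 10 ug/mL donor/acceptor beads.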
G9a block = G9a (human) methyltransferase inhibition | Q96KQ7 | G9a H3K9 monomethylation, AlphaScreen, 2 h | Potency, µM (series often up to 102 µM), without a hit: at the highest dose activity, negative = inhibition, hits mostly inhibitors | actives 8.8% (n = 350,000) | AID 504332; also: % is scaled to controls: 0 for no effect and ±100 for the full control effect; nearly all actives have a fitted effect of over 75% in size
Target sequence (Q96KQ7 913-1193 limits assumed): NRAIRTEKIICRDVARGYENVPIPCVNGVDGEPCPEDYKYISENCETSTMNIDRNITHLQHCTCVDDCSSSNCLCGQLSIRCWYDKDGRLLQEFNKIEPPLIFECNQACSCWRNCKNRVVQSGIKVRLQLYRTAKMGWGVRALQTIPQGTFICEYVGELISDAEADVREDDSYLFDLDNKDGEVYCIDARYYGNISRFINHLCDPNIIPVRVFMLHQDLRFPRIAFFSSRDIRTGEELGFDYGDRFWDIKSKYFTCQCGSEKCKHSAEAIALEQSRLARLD
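G9a (20 nM) preincubated 15 min RT with compounds, then 500 nM biotinylated H3K9 peptide and 20 uM SAM added; 2 h RT reaction. Monomethyl-H3K9 product detected by AlphaScreen with anti-H3K9me1 antibody, streptavidin donor and anti-rabbit IgG acceptor beads.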
L3MBTL1 inh = L3MBTL1 (human) inhibition; Q9Y468; AlphaScreen L3MBTL1–H3K9me1 peptide binding; Potency, µM (titrated, usually from 57.1 µM), for inactives: at the top dose activity, negative = inhibition, usual class: inhibitors; actives 0.66% (n = 230,000); also: % is scaled to controls: 0 for no effect and ±100 for the full control effect; nearly all actives have a fitted effect of over 60% in size
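L3MBTL1 50 nM + b-AHA-H3(1-15)K9me1 75 nM, 30 min RT; compound added, 30 min RT; streptavidin donor/Ni-chelate acceptor beads 10 ug/mL each final, 30 min RT dark; AlphaScreen read.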
Starred values were filed as active, the others as inactive; ? = inconclusive; . = no result shown; [ ] = dose if it differs, or a comment. Calls follow the shape of the dose curve; as a rule, active = well fitted inhibition curve with a large enough effect; inconclusive = small, poorly fitted or top-dose-only effect; inactive = no such curve, though single readings can be large or run the other way. Potency is read from the fitted curve at half-maximal effect.

SMILES	JMJD2A Tudor	BAZ2B block	HP1b chromo inh	G9a block	L3MBTL1 inh
Cc1cc2c(cc1S(=O)(=O)CCC(=O)N1CCC(C)CC1)OCC(=O)N2	-7.2%	22.7%	63.0%	15.3%[59 µM]	.
COc1ccc(OC)c(C(=O)C(=O)c2cc(OC)ccc2OC)c1	-30.8%	.	-5.8%	.	.
O=C(NCCCN1CCCC1)c1ccc(CS(=O)(=O)c2ccc(Cl)cc2)o1	-0.4%	-13.7%	40.8%	-17.4%	.
CCCN(CCC)CC(O)Cn1cc(/C=C/C(=O)c2ccc(C)cc2)c2ccccc21 (stereo unspecified)	?	22.4µM*	-0.8%	-53.7%[59 µM]	.
Cc1ccc(CNC(=O)CN2N=C(c3ccccc3)CCC2=O)cc1	-7.6%	0.8%	21.6%	4.9%[59 µM]	.
CC(=O)N1CCN(c2csc3ccc(F)cc3c2=O)CC1	-7.3%	-17.2%	26.6%[57 µM]	-40.0%[59 µM]	.
Cc1cccc(Nc2nnc(-n3nc(C)cc3C)c3ccccc23)c1	-6.5%	39.4%	68.5%	43.7%[59 µM]	.
CC1CCN(c2ccc3c(c2)S(=O)(=O)c2cccc(C(=O)NCc4ccc(F)cc4)c2C3=O)CC1	-10.7%	-4.2%	23.7%	27.3%[2.33 µM]	19.5%
Nc1nc(Nc2ccccc2)sc1C(=O)c1ccccc1	?	39.8µM*	?	44.7µM*	.
COc1ccc(N2C(=O)C(Cl)=C(Nc3ccccc3OC)C2=O)cc1	?	?	-27.7%	44.7µM*	-21.3%
Cc1ccc(CSCC(=O)Nc2ccc(N3CCOCC3)cc2N2CCOCC2)cc1	-17.9%	-6.2%	6.8%	28.2µM*	5.7%
CCOc1ccc(/C=N/NC(=O)C2(O)c3ccccc3-c3ccccc32)cc1	89.1µM*	0.1%	4.5%	35.8%[59 µM]	5.5%
O=C1OC(C(=O)Nc2nccs2)Cc2ccccc21 (stereo unspecified)	-21.4%	-38.3%	17.7%	-46.8%[59 µM]	.
CCc1ccc(S(=O)(=O)N2CCN(c3ccc(Cl)c(Cl)c3)CC2)cc1	15.3%	-0.5%	53.0%	3.9%[59 µM]	.
CSc1nccn1C(=O)c1ccccc1[N+](=O)[O-]	35.5µM*	-30.5%	9.9%	35.5µM*	.
COC(=O)C1=C(NC(=O)c2ccccc2C)CCS1	79.4µM*	-3.8%	1.7%	-34.0%	1.6%
CC(=O)N1c2ccccc2Sc2ccccc21	-4.7%	5.7%	16.4%	12.4%	-0.4%
OCCN(Cc1ccccc1)Cc1cccc(Cl)c1Cl	10µM*	50.1µM*	?	?	-0.1%
COc1cc(-c2nnc(-c3cc(OC)c(OC)c(OC)c3)o2)cc(OC)c1OC	-6.1%	-3.5%	40.9%	-12.0%[59 µM]	?
Cc1ccc(C)c(SC2=NS(=O)(=O)c3ccccc32)c1	-6.4%	.	.	.	.
Oc1ccc2ccccc2c1N=Nc1ccc(F)cc1	2.24µM*	2.24µM*	5.62µM*	2µM*	?
CCOC(=O)c1c(NC(=O)c2ccccc2Cl)sc2c1CCc1ccccc1-2	8.0%	24.9%	12.6%	4.47µM*	58.0%
CC1C=CCC2C(=O)N(c3ccccc3OC(=O)c3cccs3)C(=O)C12 (stereo unspecified)	-14.3%	-16.3%	40.0%	0.4%	-0.3%
O=C(NC(=S)N1CCCc2ccccc21)c1ccc(Br)cc1	?	-32.4%	1.2%	44.7µM*	-6.6%
CC1CC(C(F)F)n2nc(C(=O)O)cc2N1 (stereo unspecified)	20µM*	-10.8%	-2.7%	1.3%	.
SMILES	JMJD2A Tudor	BAZ2B block	HP1b chromo inh	G9a block	L3MBTL1 inh
CN(C)C(=S)Nc1ccc(N2CCOCC2)cc1	-3.7%	-1.1%	47.4%	.	5.4%
O=C(/C=C1\SC(=O)NC1=O)Nc1ccc(C(=O)O)cc1	-14.7%[11.4 µM]	-6.5%	40.8%	.	.
CC(C)[C@H](NC(=O)OC(C)(C)C)C(=O)N/N=C/c1cccc2nccnc12	-8.4%	-38.5%	17.6%	4.47µM*	.
O=C(c1ccc(S(=O)(=O)Nc2ccccc2F)cc1)N1CCN(c2ccccc2O)CC1	31.6µM*	2.3%	27.3%	?	-2.6%
S=c1[nH]nc(-c2ccncc2)n1Cc1ccccc1	7.94µM*	.	25.8%	10µM*	-0.2%
Cc1cc(C)cc(-n2c(C)cc(/C=N\NC(=O)COc3cccc4cccnc34)c2C)c1	?	?	1.8%	44.7µM*	-10.3%
COCCCn1c(=O)c2sccc2n(Cc2ccccc2)c1=O	-1.4%	5.0%	29.2%	.	1.3%
O=C(NCc1ccco1)c1cnc2n(c1=O)CCS2	-12.8%	1.1%	25.4%	50.1µM*	-4.1%
O=C(O)c1cc(N/N=C/c2c[nH]c3ccccc23)ccc1Cl	?	?	-36.0%	44.7µM*	.
O=C(O)c1ccc(-c2nc(-c3ccc(Cl)cc3Cl)cs2)cc1	-17.4%	?	14.6%	?	6.2%
Cc1cc(CNC(=O)CC2C(=O)NCCN2CC(c2ccccc2)c2ccccc2)on1 (stereo unspecified)	-31.6%	2.0%	-0.4%	.	6.3%
O=C(c1cc(-c2ccncc2)nc2ccc(Br)cc12)N1CCN(Cc2ccc3c(c2)OCO3)CC1	-32.1%	-11.1%	-8.2%	2.6%[59 µM]	2.2%
O=C(O)C1C2C=CC(O2)C1C(=O)Nc1ccc(S(=O)(=O)N2CCc3ccccc32)cc1 (stereo unspecified)	-35.0%	-6.0%	3.2%	11.2µM*	?
COc1cc(-c2nc(=S)[nH][nH]2)cc(OC)c1OC	3.55µM*	50.1µM*	?	0.562µM*	10.2%
COc1ccc(NC(=O)CC2C(=O)N(c3ccc(F)cc3)C(=O)N2Cc2ccc3c(c2)OCO3)cc1 (stereo unspecified)	-8.9%	-0.7%	43.3%	-32.2%[59 µM]	.
Cc1ccc(Cc2cnc(NC(=O)c3ccc4c(c3)CC(c3ccccc3)OC4=O)s2)cc1 (stereo unspecified)	-5.9%	30.8%	65.9%	35.5%[59 µM]	.
CCOC(=O)C1CCN(C(=O)c2c(C)oc3c2C(=O)c2ccccc2C3=O)CC1	-13.8%	-14.7%	23.7%	50.1µM*	-5.5%
COc1ccc(N=Nc2ccc(N)nc2N)cc1	39.8µM*	39.8µM*	?	28.2µM*	-17.2%
CCOC(=O)c1cnc(-n2[nH]c(C)c(Cc3ccccc3)c2=O)[nH]c1=O	7.94µM*	2µM*	61.3%	33.4%[12.7 µM]	2.82µM*
CCOc1ccc(CC(=O)Nc2c(C(=O)c3ccc(F)cc3)oc3ccc(Cl)cc23)cc1OCC	-4.5%	-17.2%	36.7%	?	.
Cc1ccc(C(=O)O)cc1NC(=S)NC(=O)c1ccc(-c2ccc(Cl)cc2)o1	0.0%[11.4 µM]	?	1.9%	35.5µM*	.
O=C(/C=C/c1ccc(Br)cc1)NC(=S)N1CCOCC1	-18.1%	-31.7%	33.3%	70.8µM*	-13.3%
